Compound activity deposited in PubChem by National Center for Advancing Translational Sciences (NCATS).
HP1b binding inh: HP1-beta chromodomain-methylated histone interaction inhibition; Potency, µM (series often up to 114 µM), without a hit: top-dose activity change, negative = inhibition, usual class: inhibitors; P83916; AID 540317; 390,000 tested, 0.56% active; AlphaScreen HP1-beta / biotin-H3K9me3 peptide binding; note: potency is the fitted concentration of half-maximal effect; nearly all actives have a fitted effect of over 70% in size
Target sequence (P83916 whole entry, looked up): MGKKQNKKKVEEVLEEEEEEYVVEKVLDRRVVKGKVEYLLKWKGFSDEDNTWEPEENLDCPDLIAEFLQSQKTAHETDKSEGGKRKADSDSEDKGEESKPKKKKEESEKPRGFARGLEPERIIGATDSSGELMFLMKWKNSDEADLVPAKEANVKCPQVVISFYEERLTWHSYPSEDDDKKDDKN
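Compound inhibition of the preformed complex between 50 nM HP1-beta and 50 nM biotinylated H3K9me3 peptide was read by AlphaScreen. Buffer was PBS pH 7.4 with 0.01% Tween-20. Incubations ran 30 min at room temperature, with 10 ug/mL donor/acceptor beads.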
PLK1 PBD block: inhibitors of human PLK1 polo-box domain binding; P53350; Plk1 PBD binding of FITC phosphopeptide, fluorescence polarization; AID 720504; 360,000 tested, 2.8% active; Potency, µM, for inactives: max response, negative = inhibition, hits mostly inhibitors; note: potency is the fitted concentration of half-maximal effect; series mostly up to about 57 µM; % is set by controls: 0 for no effect and ±100 for the full control effect; nearly all actives have a fitted effect of over 65% in size
PI5P4K alpha inh: inhibitors of human PI5P4K alpha; P48426; PI5P4Kalpha enzyme, ADP-Glo luminescence, 60 min; active compounds read low; max response, %; 330,000 tested, 1.2% active; AID 652105; active = max response of -50% or lower; inconclusive = between -30% and -50%; inactive = -30% or higher; note: value at the top dose of about 77 µM; % is set by controls: 0 for no effect and ±100 for the full control effect
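Single end-point luminescence (ADP-Glo) quantified ADP from PI5P4Kalpha turnover; ATP 5 microM final, 1 h at RT, 0.1% CHAPS and 0.28 mM EGTA in HEPES pH 7.4.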
JMJD2A Tudor inh: inhibitors of human JMJD2A Tudor domain | AlphaScreen JMJD2A-Tudor / H3K4me3 peptide binding | 390,000 tested, 4.4% active | AID 504339 | O75164 | Potency, µM (titrated, usually from 114 µM), for inactives: top-dose activity change, negative = inhibition, hits mostly inhibitors; note: potency is the fitted concentration of half-maximal effect; % is set by controls: 0 for no effect and ±100 for the full control effect; nearly all actives have a fitted effect of over 50% in size
BAZ2B inh: inhibitors of human BAZ2B bromodomain. Q9UIF8. Potency, µM (doses to about 114 µM), inactives show at the highest dose activity change, negative = inhibition, most hits filed as inhibitors. 360,000 tested, 4.4% active. AlphaScreen BAZ2B-H3K14Ac peptide displacement; note: potency is the fitted concentration of half-maximal effect; % is set by controls: 0 for no effect and ±100 for the full control effect; nearly all actives have a fitted effect of over 60% in size
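AlphaScreen displacement of biotin-H3(5-23)K14Ac peptide (50 nM final) from BAZ2B (50 nM final) in PBS pH 7.4, 0.01% Tween-20; complex preformed 30 min RT, then compounds (top 110 uM) 30 min RT, beads 20 min dark.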
KAT2A inh: blocks human GCN5L2 histone acetyltransferase | Q92830 | GCN5L2 HAT assay, ThioGlo1 CoA-SH fluorescence | Potency, µM (doses to about 58.9 µM), for the others: top-dose activity change, negative = inhibition, hits mostly inhibitors | 390,000 tested, 0.21% active; note: potency is the fitted concentration of half-maximal effect; % is set by controls: 0 for no effect and ±100 for the full control effect
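ThioGlo1-coupled HAT assay: 20nM GCN5L2, 70uM acetyl-CoA, 75uM H3(1-25) peptide, pH 7.5. Fluorescence read at 340/540nm at start and after 20 min at room temperature.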
* = called active by the depositor; ? = inconclusive; · = no result shown; [ ] = dose if it differs, or a comment. This is a sample that favours compounds with a hit; in the whole collection about 7% have one here. Unless noted, calls come from the whole dose curve; as a rule, active = well fitted curve in the direction sought with a large enough effect; inconclusive = small, poorly fitted or top-dose-only effect, or another doubt; inactive = no such curve, though single readings can be large; an effect the other way counts as inactive or inconclusive.

SMILES	HP1b binding inh	PLK1 PBD block	PI5P4K alpha inh	JMJD2A Tudor inh	BAZ2B inh	KAT2A inh
COc1ccc(NC(=O)C(CC(=O)O)Cc2ccccc2)cc1 (configuration not stated)	9.0%	-7.8%	·	-31.1%	0.3%	2.3%
CCc1ccc[n+](-c2[nH]c(=O)sc2/C=N/NC([S-])=Nc2ccccc2)c1	-38.4%	21.2µM*	?	?	?	1.3%
COC(=O)CC1C(=O)NCCN1C(=S)NC(=O)c1sc2ccccc2c1Cl (configuration not stated)	11.9%	18.9µM*	-27.5	0.7%[11.4 µM]	?	-2.3%
Cc1ccc2[nH]c(O)c(N=O)c2c1	21.6%	-6.0%	-2.1	-5.6%	2.4%	-3.0%
CC1CCN(S(=O)(=O)c2cc(C(=O)NCc3ccc(N(C)C)cc3)n(C)c2)CC1	-8.8%[57 µM]	·	·	56.2µM*	35.5µM*	2.6%
CCCN1CCN(CC(=O)Nc2nnc(C)s2)CC1	12.5%	-2.1%	-0.6	-9.0%	-28.7%	-4.1%
CCN(CC)c1ccc2nc3c4ccccc4c(=O)cc-3oc2c1	3.6%	4.2%	-7.8	?	-32.5%	0.6%
O=C(Nc1cccc(NC(=O)c2ccccc2[N+](=O)[O-])n1)c1ccccc1[N+](=O)[O-]	-26.1%	2.67µM*	-55.3*	?	-11.1%	-0.5%
COc1cccc2sc(N(CCCN(C)C)C(=O)c3ccc(S(=O)(=O)N4CCCc5ccccc54)cc3)nc12	-10.1%	-2.0%	2.8	?	39.8µM*	-1.7%
Cc1[nH]c2ccc(-c3nnc(SCC(=O)NCc4ccco4)n3Cc3ccccc3)cc2c1C	-37.5%	-5.8%	-3.0	56.2µM*	56.2µM*	-11.0%
CCc1ccc2c(c1)c(N=NC1=NC(=O)CS1)c(O)n2CC	-6.6%	-10.0%	-2.6	?	50.1µM*	-8.8%
CC(C)(O)C#Cc1ccc(CNC[C@H]2O[C@@H](n3cnc(C(N)=O)n3)[C@H](O)[C@@H]2O)s1	20.7%	-0.9%	0.5	-5.8%	·	·
O=C(NNC(=O)c1ccc(NC(=O)c2ccccc2)cc1)Nc1ccccc1	14.8%	-14.5%	6.8	?	70.8µM*	-2.3%
COc1ccc(CCN(Cc2cc3ccc(C)cc3[nH]c2=O)C(C)=O)cc1OC	4.3%	-11.1%	1.6	-2.5%	-16.6%	-4.2%
CCOC(=O)c1ccc(NC2=CC(=O)C(=O)c3ccccc32)cc1	?	-27.1%	-2.1	?	?	-2.7%
N#Cc1ccc2sn(-c3ccccc3)c(=O)c2c1	·	2.67µM*	-108.2*	·	·	·
COc1cc(/C=C/C(C)=NNc2ccccc2)ccc1O	?	-22.7%	-2.5	50.1µM*	·	·
COc1ccc(/C=C2\S/C(=N/S(=O)(=O)c3cccs3)NC2=O)cc1	14.7%	23.8µM*	-23.5	-34.3%	·	0.6%
NC(=O)COc1ccccc1	68.2%	-2.6%	-5.5	6.4%	1.2%	-0.9%
CC(C)c1ccc(CNc2ccc3c(c2)ncn3C)cc1	1.3%	1.8%	-1.6	?	39.8µM*	-0.3%
O=C(CSc1n[nH]c(-c2ccccn2)n1)Nc1ccccc1	46.8%	-4.0%	-0.2	3.98µM*	?	-17.5%
CC(OC(=O)c1ccccc1O)C(=O)Nc1ccc(Cl)cn1 (configuration not stated)	-17.3%	18.9µM*	-26.7	?	-15.6%	0.1%
Cc1cc(C)n(CC(C)NC(=O)c2cc(COc3c(F)cccc3F)on2)n1 (configuration not stated)	-22.8%	18.9µM*	-14.0	?	9.2%	-0.3%
N#CC1=C(N)Oc2cc(O)ccc2C1c1cccs1 (configuration not stated)	27.8%	-0.4%	-19.4	-2.7%	-3.4%	-4.3%
CCOC(=O)c1oc2ccccc2c1CN1CCN(C(=O)c2ccccc2)CC1	27.5%	0.1%	-0.4	-15.3%	-4.9%	-2.4%
CCOc1ccc(OCC)c(NC(=O)CN(C)S(=O)(=O)c2ccc3c(c2)CCCC(=O)N3)c1	-5.7%	·	·	-27.2%	-2.0%[57.1 µM]	19.1%
CC(C)(C)n1nnnc1C(c1cccnc1)N1CCN(c2cccc(C(F)(F)F)c2)CC1 (configuration not stated)	46.9%	-7.9%	9.7	-34.4%	?	0.5%
